Reference: PubChem BioAssay (NCI)
Compounds without any hit were thinned out: in the full panel of roughly 79,000, 15% have a hit. The source made the active and inactive calls. Rule as the data show it: active = growth inhibition above about 70%; inactive = the rest.

What was measured:
[1] = NCI Yeast Anticancer Drug Screen. Data for the rad52 strain (AID 147);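 also: 0% = growth of vehicle-treated control cultures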; settings: S. cerevisiae rad52 mutant growth inhibition, stronger effect = higher value
Summary of the method: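 Yeast strain carrying a DNA damage repair alteration was exposed to test compounds. Growth inhibition was measured relative to vehicle-treated controls.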

[2] = NCI Yeast Anticancer Drug Screen. Data for the wt1 strain (AID 149);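 also: 0% = growth of vehicle-treated wt1 cultures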; settings: S. cerevisiae wt1 strain (SPY 50644) growth inhibition, stronger effect = higher value
Summary of the method: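 Measured: growth of wt1 yeast under compound versus vehicle treatment, reported as inhibition.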

[3] = NCI Yeast Anticancer Drug Screen. Data for the rad50EPP+ strain (AID 151);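 also: 0% = growth of vehicle-treated control cultures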; settings: S. cerevisiae rad50 mutant strain, stronger effect = higher value
Summary of the method: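 Yeast strain carrying rad50 alteration (rad50EPP+) exposed to compounds; growth inhibition measured relative to vehicle-treated controls.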

[4] = NCI Yeast Anticancer Drug Screen. Data for the mgt1 strain (AID 153); settings: S. cerevisiae mgt1 mutant growth inhibition, stronger effect = higher value
Summary of the method: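 Yeast mgt1 strain (DNA repair/cell-cycle alteration panel) exposed to compounds; growth inhibition measured relative to vehicle-treated controls.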

[5] = NCI Yeast Anticancer Drug Screen. Data for the rad50 strain (AID 155);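 also: 0% = growth of vehicle-only cultures of the same strain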; settings: S. cerevisiae rad50 strain growth inhibition, stronger effect = higher value
Summary of the method: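 Growth of the mutant yeast was measured after compound exposure and referenced to vehicle-treated cultures.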

[6] = NCI Yeast Anticancer Drug Screen. Data for the mec2-1 strain (AID 157); settings: S. cerevisiae mec2-1 strain, stronger effect = higher value
Summary of the method: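 mec2-1 yeast strain, carrying an alteration in DNA damage repair or cell cycle control, was exposed to compounds; growth inhibition was measured relative to vehicle-treated controls.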

[7] = NCI Yeast Anticancer Drug Screen. Data for the rad14 strain (AID 159);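 also: 0% = growth of vehicle-treated control cultures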; settings: S. cerevisiae rad14 strain growth inhibition, stronger effect = higher value
Summary of the method: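 Here, inhibition of yeast growth was measured after compound exposure, using a strain with a genetic defect in DNA damage repair and vehicle-treated cultures as the reference.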

[8] = NCI Yeast Anticancer Drug Screen. Data for the CLN2oe strain (AID 163);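 also: 0% = growth of vehicle-only control cultures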; settings: S. cerevisiae CLN2oe strain, stronger effect = higher value
Summary of the method: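 Yeast cells carrying a defined cell-cycle control alteration were exposed to test compounds. Growth inhibition was scored against vehicle-treated control cultures.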

[9] = NCI Yeast Anticancer Drug Screen. Data for the cln2 rad14 strain (AID 165);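 also: 0% = growth equal to vehicle treated cultures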; settings: S. cerevisiae cln2 rad14 strain, stronger effect = higher value
Summary of the method: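 Yeast carrying cln2 and rad14 alterations (cell cycle control and DNA damage repair) were exposed to compounds. Growth inhibition was measured against vehicle-treated controls.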

[10] = NCI Yeast Anticancer Drug Screen. Data for the bub3 strain (AID 167); settings: S. cerevisiae bub3 mutant strain, stronger effect = higher value
Summary of the method: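 Whole-cell yeast assay. The mutant strain was incubated with compounds, and growth inhibition was determined by comparison with vehicle-treated cells.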

[11] = NCI Yeast Anticancer Drug Screen. Data for the wt2 strain (AID 169);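 also: 0% = growth of vehicle-treated yeast cultures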; settings: S. cerevisiae wt2 strain growth inhibition, stronger effect = higher value
Summary of the method: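 Yeast cells were exposed to test compounds, and growth inhibition was measured relative to vehicle-treated controls.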

[12] = NCI Yeast Anticancer Drug Screen. Data for the mlh1 strain (AID 171);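 also: 0% = growth of vehicle-treated control cultures of the same strain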; settings: S. cerevisiae mlh1 strain growth inhibition, stronger effect = higher value
Summary of the method: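 Yeast carrying a defined genetic alteration in DNA damage repair or cell cycle control were exposed to test compounds. Growth inhibition was measured relative to vehicle-treated controls.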

[13] = NCI Yeast Anticancer Drug Screen. Data for the sgs1 strain (AID 173);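 also: 0% = growth of vehicle-only control cultures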; settings: S. cerevisiae sgs1 mutant, stronger effect = higher value
Summary of the method: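 Yeast mutant strains carrying defined defects in DNA damage repair or cell cycle control were exposed to test compounds. Growth inhibition was scored against vehicle-treated controls.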

[14] = NCI Yeast Anticancer Drug Screen. Data for the mlh1 rad18 strain (AID 175); settings: S. cerevisiae mlh1 rad18 strain growth inhibition, stronger effect = higher value
Summary of the method: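 Growth inhibition of the yeast strain was measured after compound exposure and expressed relative to vehicle-treated controls. The strain carries defined defects in DNA damage repair.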

[15] = NCI Yeast Anticancer Drug Screen. Data for the rad18 strain (AID 177); settings: S. cerevisiae rad18 mutant growth inhibition, stronger effect = higher value
Summary of the method: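 Yeast carrying a defined DNA damage repair alteration were exposed to compounds. Growth inhibition was expressed relative to vehicle-treated controls.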

[16] = at 5.0 µM (retest, dose inferred, filed as 0.5)
[17] = at 50.0 µM (retest, dose inferred, filed as 5.0)

Measured: growth inhibition

CC(C)/C(Cl)=N\OC(=O)Nc1cccc(Cl)c1
active: [6]; at 50.0 µM 87.8% | [9]; at 50.0 µM 72.3% | [10]; [17] 88% | [10]; at 50.0 µM 82.3% | [14]; at 50.0 µM 77.5%
inactive: [1]; at 1.2 µM -4% | [1]; at 3.7 µM -7% | [1]; at 11.0 µM -4% | [1]; at 33.0 µM -3% | [1]; at 100.0 µM -2% | [2]; at 1.2 µM -2% | [2]; at 3.7 µM 0% | [2]; at 11.0 µM -1% | [2]; at 33.0 µM -2% | [2]; at 100.0 µM 1% | [3]; at 1.2 µM -2% | [3]; at 3.7 µM -2% | [3]; at 11.0 µM 1% | [3]; at 33.0 µM 2% | [3]; at 100.0 µM 0% | [4]; at 1.2 µM -1% | [4]; at 3.7 µM -3% | [4]; at 11.0 µM 12% | [4]; at 33.0 µM -26% | [4]; at 100.0 µM 0% | [5]; at 1.2 µM -2% | [5]; at 3.7 µM -5% | [5]; [16] 8% | [5]; at 11.0 µM -26% | [5]; at 33.0 µM -1% | [5]; [17] 47% | [5]; at 50.0 µM 69.5% | [5]; at 100.0 µM 3% | [6]; at 1.2 µM 0% | [6]; at 3.7 µM 0% | [6]; [16] -17% | [6]; at 11.0 µM 2% | [6]; at 33.0 µM 2% | [6]; [17] 30% | [6]; at 100.0 µM 1% | [7]; at 1.2 µM 0% | [7]; at 3.7 µM 2% | [7]; at 11.0 µM 0% | [7]; at 33.0 µM 4% | [7]; at 100.0 µM 6% | [8]; at 1.2 µM -4% | [8]; at 3.7 µM -3% | [8]; at 11.0 µM -6% | [8]; at 33.0 µM -3% | [8]; at 100.0 µM 10% | [9]; [16] -3% | [9]; [17] 19% | [10]; at 1.2 µM 1% | [10]; at 3.7 µM 4% | [10]; [16] -29% | [10]; at 11.0 µM 10% | [10]; at 33.0 µM 12% | [10]; at 100.0 µM 10% | [11]; at 1.2 µM -2% | [11]; at 3.7 µM -3% | [11]; at 11.0 µM -2% | [11]; at 33.0 µM -4% | [11]; at 100.0 µM 0% | [12]; at 1.2 µM -1% | [12]; at 3.7 µM -7% | [12]; at 11.0 µM 0% | [12]; at 33.0 µM 0% | [12]; at 100.0 µM -2% | [13]; at 1.2 µM 0% | [13]; at 3.7 µM 1% | [13]; at 11.0 µM 2% | [13]; at 33.0 µM 1% | [13]; at 100.0 µM 2% | [14]; [16] -12% | [14]; [17] 22% | [15]; at 1.2 µM -7% | [15]; at 3.7 µM -8% | [15]; at 11.0 µM -10% | [15]; at 33.0 µM -24% | [15]; at 100.0 µM -1%

C[C@H](CCC(=O)NN)[C@H]1CC[C@H]2[C@@H]3CC[C@@H]4C[C@H](O)CC[C@]4(C)[C@H]3CC[C@]12C
inactive: [1]; at 1.2 µM -2% | [1]; at 3.7 µM 0% | [1]; at 11.0 µM 0% | [1]; at 33.0 µM 6% | [1]; at 100.0 µM 10% | [2]; at 1.2 µM 1% | [2]; at 3.7 µM 0% | [2]; at 11.0 µM 0% | [2]; at 33.0 µM 0% | [2]; at 100.0 µM 3% | [3]; at 1.2 µM 0% | [3]; at 3.7 µM 4% | [3]; at 11.0 µM 4% | [3]; at 33.0 µM 6% | [3]; at 100.0 µM 18% | [4]; at 1.2 µM 0% | [4]; at 3.7 µM -1% | [4]; at 11.0 µM 1% | [4]; at 33.0 µM -1% | [4]; at 100.0 µM 2% | [5]; at 1.2 µM 1% | [5]; at 3.7 µM 1% | [5]; [16] 12% | [5]; at 11.0 µM 9% | [5]; at 33.0 µM -1% | [5]; [17] 45% | [5]; at 50.0 µM 60% | [5]; at 100.0 µM 5% | [6]; at 1.2 µM 3% | [6]; at 3.7 µM 3%
